Source: PubChem BioAssay AID1159580 (chemical genetic matrix, 2015)
Screen size: about 5,500 compounds; about 2,000 (36%) were called active. Not shown: some 18% with an inconclusive outcome. Cut-off read from the data, not from the text of the source: active = normalized growth mostly below about 0.91 (no sharp cut-off); inconclusive = no clear call, values can overlap the other calls; inactive = mostly above about 0.92. Some of the results follow.

Experiment: chemical genetic growth profiling, strain panel (AID 1159580);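 note: tested at 20 µM; growth read once vehicle control cultures reached saturation at 30 °C; 1 = growth at the plate median or of vehicle wells; lower values mean less growth of the strain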
Conditions: growth OD

Measured: normalized growth

Oc1ccc(Cl)cc1Cc1cc(Cl)ccc1O
active: S. cerevisiae deletion strains, locus YJR075W, strain HOC1, stronger effect = lower value 0.0746 | S. cerevisiae deletion strains, locus YKL009W, strain mrt4, stronger effect = lower value 0.092 | S. cerevisiae deletion strains, locus YKL068W, stronger effect = lower value 0.101 | S. cerevisiae deletion strains, locus YKL085W, strain MDH1 (second series), stronger effect = lower value 0.0549 | S. cerevisiae deletion strains, locus YKL085W, strain MDH1, stronger effect = lower value 0.0549 | S. cerevisiae deletion strains, locus YKL160W, strain elf1, stronger effect = lower value 0.0693 | S. cerevisiae deletion strains, locus YKL190W, strain CNB1, stronger effect = lower value 0.0512 | S. cerevisiae deletion strains, locus YKR001C, strain vps1, stronger effect = lower value 0.0604 | S. cerevisiae deletion strains, locus YKR026C, strain gcn3, stronger effect = lower value 0.13 | S. cerevisiae deletion strains, locus YKR091W, strain srl3, stronger effect = lower value 0.0642 | S. cerevisiae deletion strains, locus YLL001W, strain dnm1, stronger effect = lower value 0.113 | S. cerevisiae deletion strains, locus YLL026W, stronger effect = lower value 0.0579 | S. cerevisiae deletion strains, locus YLL041C, strain sdh2, stronger effect = lower value 0.0645 | S. cerevisiae deletion strains, locus YLR027C, strain aat2, stronger effect = lower value 0.0566 | S. cerevisiae deletion strains, locus YLR039C, strain RIC1, stronger effect = lower value 0.0807 | S. cerevisiae deletion strains, locus YLR058C, strain SHM2, stronger effect = lower value 0.0611 | S. cerevisiae deletion strains, locus YLR102C, strain apc9, stronger effect = lower value 0.0602 | S. cerevisiae deletion strains, locus YLR113W, strain HOG1, stronger effect = lower value 0.165 | S. cerevisiae deletion strains, locus YLR221C, strain rsa3, stronger effect = lower value 0.0636 | S. cerevisiae deletion strains, locus YLR258W, strain gsy2, stronger effect = lower value 0.0643 | S. cerevisiae deletion strains, locus YLR262C, strain YPT6 (second series), stronger effect = lower value 0.0751 | S. cerevisiae deletion strains, locus YLR262C, strain YPT6, stronger effect = lower value 0.101 | S. cerevisiae deletion strains, locus YLR268W, strain sec22, stronger effect = lower value 0.0687 | S. cerevisiae deletion strains, locus YLR320W, strain mms22, stronger effect = lower value 0.0873 | S. cerevisiae deletion strains, locus YLR330W, strain CHS5, stronger effect = lower value 0.0555 | S. cerevisiae deletion strains, locus YLR342W, strain FKS1 (second series), stronger effect = lower value 0.0854 | S. cerevisiae deletion strains, locus YLR342W, strain FKS1, stronger effect = lower value 0.0648 | S. cerevisiae deletion strains, locus YLR357W, strain rsc2, stronger effect = lower value 0.273 | S. cerevisiae deletion strains, locus YLR370C, strain arc18, stronger effect = lower value 0.108 | S. cerevisiae deletion strains, locus YLR371W, strain rom2, stronger effect = lower value 0.0629 | S. cerevisiae deletion strains, locus YLR384C, strain iki3, stronger effect = lower value 0.118 | S. cerevisiae deletion strains, locus YLR418C, strain cdc73, stronger effect = lower value 0.098 | S. cerevisiae deletion strains, locus YML016C, strain PPZ1, stronger effect = lower value 0.0858 | S. cerevisiae deletion strains, locus YML032C, strain rad52, stronger effect = lower value 0.0693 | S. cerevisiae deletion strains, locus YML120C, strain ndi1, stronger effect = lower value 0.0588 | S. cerevisiae deletion strains, locus YML124C, strain tub3, stronger effect = lower value 0.0644 | S. cerevisiae deletion strains, locus YMR058W, strain fet3, stronger effect = lower value 0.131 | S. cerevisiae deletion strains, locus YMR078C, strain ctf18, stronger effect = lower value 0.071 | S. cerevisiae deletion strains, locus YMR125W, strain sto1, stronger effect = lower value 0.0949 | S. cerevisiae deletion strains, locus YMR129W, stronger effect = lower value 0.0627 | S. cerevisiae deletion strains, locus YMR205C, strain PFK2, stronger effect = lower value 0.102 | S. cerevisiae deletion strains, locus YMR223W, strain ubp8, stronger effect = lower value 0.066 | S. cerevisiae deletion strains, locus YMR231W, strain pep5, stronger effect = lower value 0.085 | S. cerevisiae deletion strains, locus YMR263W, strain SAP30, stronger effect = lower value 0.0643 | S. cerevisiae deletion strains, locus YMR307W, strain GAS1, stronger effect = lower value 0.145 | S. cerevisiae deletion strains, locus YNL067W, strain RPL9B, stronger effect = lower value 0.0779 | S. cerevisiae deletion strains, locus YNL071W, strain lat1, stronger effect = lower value 0.0636 | S. cerevisiae deletion strains, locus YNL128W, strain TEP1, stronger effect = lower value 0.0892 | S. cerevisiae deletion strains, locus YNL153C, strain GIM3, stronger effect = lower value 0.0714 | S. cerevisiae deletion strains, locus YNL183C, strain NPR1, stronger effect = lower value -0.00267 | S. cerevisiae deletion strains, locus YNL209W, strain ssb2, stronger effect = lower value 0.0857 | S. cerevisiae deletion strains, locus YNL233W, strain BNI4, stronger effect = lower value 0.056 | S. cerevisiae deletion strains, locus YNL248C, strain rpa49, stronger effect = lower value 0.109 | S. cerevisiae deletion strains, locus YNL250W, strain rad50, stronger effect = lower value 0.0758 | S. cerevisiae deletion strains, locus YNL271C, strain bni1, stronger effect = lower value 0.0676 | S. cerevisiae deletion strains, locus YNL298W, strain CLA4, stronger effect = lower value 0.0642 | S. cerevisiae deletion strains, locus YNL307C, strain MCK1, stronger effect = lower value 0.0664 | S. cerevisiae deletion strains, locus YNL322C, strain KRE1 (second series), stronger effect = lower value 0.0828 | S. cerevisiae deletion strains, locus YNL322C, strain KRE1, stronger effect = lower value 0.0618 | S. cerevisiae deletion strains, locus YNR049C, strain mso1, stronger effect = lower value 0.109 | S. cerevisiae deletion strains, locus YNR052C, strain pop2, stronger effect = lower value 0.0645 | S. cerevisiae deletion strains, locus YOL006C, strain TOP1, stronger effect = lower value 0.0992 | S. cerevisiae deletion strains, locus YOL012C, strain htz1 0.176 | S. cerevisiae deletion strains, locus YOL147C, strain pex11, stronger effect = lower value 0.0563 | S. cerevisiae deletion strains, locus YOR001W, strain rrp6, stronger effect = lower value 0.0685 | S. cerevisiae deletion strains, locus YOR061W, strain CKA2, stronger effect = lower value 0.0631 | S. cerevisiae deletion strains, locus YOR069W, strain VPS5, stronger effect = lower value 0.0593 | S. cerevisiae deletion strains, locus YOR070C, strain gyp1, stronger effect = lower value 0.0618 | S. cerevisiae deletion strains, locus YOR080W, strain dia2, stronger effect = lower value 0.0748 | S. cerevisiae deletion strains, locus YOR083W, strain WHI5, stronger effect = lower value 0.0694 | S. cerevisiae deletion strains, locus YOR106W, strain vam3, stronger effect = lower value 0.0658 | S. cerevisiae deletion strains, locus YOR136W, strain idh2, stronger effect = lower value 0.0708 | S. cerevisiae deletion strains, locus YOR144C, strain elg1, stronger effect = lower value 0.0576 | S. cerevisiae deletion strains, locus YOR184W, strain ser1, stronger effect = lower value 0.0699 | S. cerevisiae deletion strains, locus YOR231W, strain MKK1, stronger effect = lower value 0.123 | S. cerevisiae deletion strains, locus YOR265W, strain rbl2, stronger effect = lower value 0.0619 | S. cerevisiae deletion strains, locus YOR270C, strain vph1, stronger effect = lower value 0.101 | S. cerevisiae deletion strains, locus YOR290C, strain snf2, stronger effect = lower value 0.0874 | S. cerevisiae deletion strains, locus YOR316C, strain cot1, stronger effect = lower value 0.0588 | S. cerevisiae deletion strains, locus YPL051W, strain arl3, stronger effect = lower value 0.0629 | S. cerevisiae deletion strains, locus YPL055C, strain LGE1, stronger effect = lower value 0.0724 | S. cerevisiae deletion strains, locus YPL078C, strain atp4, stronger effect = lower value 0.0851 | S. cerevisiae deletion strains, locus YPL106C, strain sse1, stronger effect = lower value 0.107 | S. cerevisiae deletion strains, locus YPL240C, strain hsp82, stronger effect = lower value 0.0585 | S. cerevisiae deletion strains, locus YPL241C, strain CIN2, stronger effect = lower value 0.0663 | S. cerevisiae deletion strains, locus YPL256C, strain CLN2, stronger effect = lower value 0.114 | S. cerevisiae deletion strains, locus YPR119W, strain clb2, stronger effect = lower value 0.0612 | S. cerevisiae deletion strains, locus YPR141C, strain kar3, stronger effect = lower value 0.0922 | S. cerevisiae deletion strains, locus YPR163C, strain tif3, stronger effect = lower value 0.07 | S. cerevisiae deletion strains, locus YPR167C, strain met16, stronger effect = lower value 0.0608 | S. cerevisiae deletion strains, strain wtn01, stronger effect = lower value 0.065 | S. cerevisiae strains, strain wild type, stronger effect = lower value 0.051
